Results taken from PubChem BioAssay AID602365 (National Center for Advancing Translational Sciences (NCATS), 2012).
Records with an inconclusive call do not appear. Active and inactive are the calls of the source. Calls follow the shape of the dose curve; as a rule, active = well fitted inhibition curve with a large enough effect; inconclusive = small, poorly fitted or top-dose-only effect; inactive = flat fitted curve, though single readings scatter.

The compounds below were run against Luciferin 4-monooxygenase (Photinus pyralis) (UniProt P08659) (assay: FLuc inhibitory activity for the follow-up compounds in a biochemical assay with 1mM D-luciferin). Conditions: purified FLuc, luminescence; series mostly up to 57.5 µM.
Text: NCGC Assay Overview: Firefly (Photinus pyralis) luciferase is one of the most commonly used transcriptional reporters. It is considered one of the more dynamically responsive reporters - that is, responsive to changes in reporter transcription - as it requires no post-translational modifications and is enzymatically active directly after protein synthesis (Wood, 1998). With no endogenous expression in mammalian cells and without the requirement of external excitation, it offers very little background signal, thus generally providing excellent signal to background for most assays. Previous profiling work to determine the prevalence of compounds that affect FLuc enzymatic activity (PubChem AID 411) identified that ~3% of the MLSMR library (then at ~72K) inhibited FLuc. […] Of the compounds identified in this profile that inhibited FLuc, 151 compounds were selected for further analysis, in an effort to better understand their mode of inhibiting FLuc. The assay described here was to determine the activity of the compounds in a FLuc assay that contained a KM concentration of ATP and a high concentration (1mM) of D-luciferin.
NCGC Assay Protocol Summary: Reagents: 50mM Tris acetate, pH 7.5; 10mM Mg acetate; 1mM D-luciferin (Sigma #L9504); 10uM ATP; 0.01% Tween-20; 0.05% BSA; 10nM P. pyralis luciferase (Sigma #L9506) Control compounds used were two known firefly luciferase inhibitors (3-(5-(3-chlorophenyl)-1,2,4-oxadiazol-3-yl)benzoic acid and 5-(2-fluorophenyl)-3-phenyl-1,2,4-oxadiazole), and DMSO. Three microliters containing firefly luciferase substrates in buffer (final concentrations: 50mM Tris acetate, pH 7.5, 10mM Mg acetate, 0.01% Tween-20, 0.05% BSA, 1mM D-luciferin, 10uM ATP) are dispensed into each well of a Greiner white, solid-bottom 1536-well format plate using a flying reagent dispenser (FRD). These assay plates were then treated with 23nL of compound or DMSO using a Kalypsys pin tool, which allows for delivery of a 12-point intraplate titration of each compound to the assay plate (quantitative HTS), with a final compound concentrations ranging from approximately ~60uM to 0.3nM. One microliter of firefly luciferase in […] Tris-acetate buffer was then delivered by FRD to each well for a final enzyme concentration of 10nM. Luciferase activity was then measured using a ViewLux CCD imager (PerkinElmer), with an average exposure time of 2-30 seconds (2X binning, medium/high gain).

Chain of Luciferin 4-monooxygenase (Photinus pyralis) (P08659 whole entry, looked up): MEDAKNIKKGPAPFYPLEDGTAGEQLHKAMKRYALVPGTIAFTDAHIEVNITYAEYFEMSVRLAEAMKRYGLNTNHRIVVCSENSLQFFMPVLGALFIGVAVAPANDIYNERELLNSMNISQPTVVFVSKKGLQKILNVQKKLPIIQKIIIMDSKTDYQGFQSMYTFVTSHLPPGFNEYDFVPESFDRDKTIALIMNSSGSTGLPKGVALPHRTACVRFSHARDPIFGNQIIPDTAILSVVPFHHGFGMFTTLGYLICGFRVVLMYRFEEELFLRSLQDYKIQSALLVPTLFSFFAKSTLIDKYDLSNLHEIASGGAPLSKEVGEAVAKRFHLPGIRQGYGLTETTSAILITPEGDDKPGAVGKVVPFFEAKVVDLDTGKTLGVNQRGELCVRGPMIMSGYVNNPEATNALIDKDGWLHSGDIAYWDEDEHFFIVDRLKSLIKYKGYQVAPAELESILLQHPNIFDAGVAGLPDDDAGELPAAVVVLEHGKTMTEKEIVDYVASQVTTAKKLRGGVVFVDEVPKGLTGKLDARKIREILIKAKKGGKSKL

Structure (SMILES)	Potency
COc1ccc(C(=O)Nc2ccccc2C(=O)Nc2ccc(C(=O)O)cc2)cc1	8.19 µM (active)
O=C(Cc1ccc(Cl)cc1)Nc1cccc(C(=O)Nc2ccccc2C(=O)O)c1	36.6 µM (active)
Cc1ccc(C(=O)Nc2ccc(C(=O)O)cc2)cc1S(=O)(=O)NCc1ccccc1	inactive
CN(C)S(=O)(=O)c1ccc(C(=O)Nc2cccc(C(=O)O)c2)cc1	inactive
Cc1cccc(C(=O)Nc2ccc(-c3nc4ccccc4s3)cc2Cl)c1	inactive
Nc1cccc(-c2nc3ccc(N)cc3s2)c1	2.59 µM (active)
O=C(Nc1ccccc1C(=O)O)c1ccc(NC(=O)C2CCCCC2)cc1	16.3 µM (active)
Nc1ccc(-c2nc3cc(N)ccc3s2)cc1	18.3 µM (active)
CC(C)C(=O)Nc1cccc(C(=O)Nc2ccccc2C(=O)O)c1	18.3 µM (active)
COc1cccc(-c2nc3ccccc3s2)c1	5.17 µM (active)
O=C(O)c1ccc(NC(=O)c2cccc(NC(=O)c3cccs3)c2)cc1	32.6 µM (active)
COc1ccc2nc(NC(=O)c3ccc(NS(=O)(=O)c4cccs4)cc3)sc2c1	18.3 µM (active)
CC(C)CC(=O)Nc1cccc(C(=O)Nc2ccccc2C(=O)O)c1	23.1 µM (active)
NC(=O)Cc1ccc2sc(-c3ccccc3)nc2c1	13 µM (active)
O=S(=O)(c1ccc(-c2nc3ccccc3s2)cc1)N1CCCC1	inactive
CN(C)c1cccc(C(=O)Nc2ccc(-c3nc4ccccc4s3)cc2)c1	18.3 µM (active)
CCOC(=O)N1CCN(CC(=O)Nc2nc3ccc(OC)cc3s2)CC1	inactive
COc1ccc(-c2nc3ccccc3s2)cc1NC(=O)c1ccc(F)cc1	inactive
COc1ccc(C(=O)Nc2cccc(C(=O)O)c2)cc1S(=O)(=O)N1CCCC1	inactive

Structure (SMILES)	Potency
COc1ccc2nc(NC(=O)C3CCN(S(=O)(=O)c4cccnc4)CC3)sc2c1	inactive
Cc1ccc2nc(-c3ccc(NC(=O)CN4CCN(C(=O)c5ccco5)CC4)cc3)sc2c1	14.6 µM (active)
O=C(Nc1ccccc1C(=O)O)c1cc(S(=O)(=O)NCc2ccccc2)ccc1Cl	inactive
CC(C)(C)C(=O)Nc1ccc(-c2nc3ccccc3s2)cc1	0.0411 µM (active)
O=C(O)c1cccc(NC(=O)c2cccc(S(=O)(=O)N3CCc4ccccc4C3)c2)c1	inactive
CC(C)(C)NC(=O)c1ccccc1-c1nc2ccccc2s1	inactive
CCOc1ccc2nc(NC(=O)c3ccoc3C)sc2c1	2.91 µM (active)
O=C(Nc1ccccc1C(=O)O)c1ccccc1	inactive
CCCC(=O)Nc1nc2ccc(OCC)cc2s1	29.1 µM (active)
O=C(O)c1ccc(NC(=O)c2cc(S(=O)(=O)N3CCCCC3)c(Cl)cc2Cl)cc1	inactive
COc1ccccc1C(=O)Nc1ccc(C(=O)O)cc1	inactive
CC(C)Oc1ccc(C(=O)Nc2ccc(-c3nc4ccccc4s3)cc2)cc1	inactive
Nc1ccc(-c2nc3ccc(C(=O)O)cc3s2)cc1	1.16 µM (active)
COc1ccc(CC(=O)Nc2ccc(-c3nc4ccccc4s3)c(C)c2)cc1	inactive
Nc1ccccc1-c1nc2ccccc2s1	18.3 µM (active)
Cc1c(NC(=O)c2cc(-n3cnnc3)ccc2Cl)cccc1-c1nc2ccccc2s1	0.919 µM (active)
Cc1ccc2sc(-c3ccc(N)cc3)nc2c1	0.517 µM (active)
Cc1ccc(C(=O)O/N=C(\N)c2ccccn2)c(Cl)c1	0.0919 µM (active)
CC(C)c1ccc(C(=O)Nc2ccc(-c3nc4ccccc4s3)c(Cl)c2)cc1	inactive
